Screening results as filed in PubChem BioAssay.
AHR activator: activators of human aryl hydrocarbon receptor; P35869; AHR-responsive luciferase reporter cells, luminescence; activation, % at 5 µM; 2.5% of 320,000 active; in the data active = activation above about 47%;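 also: 0% = vehicle wells and 100% = reference agonist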
FXN GAA850 act: increases GAA850 frataxin promoter reporter activity; AID 540364; HEK293 lucGAA850 FXN promoter luciferase reporter, 24 h; percent of 10 µM SAHA response; activation, % at 6 µM; 0.56% of 360,000 active;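 active = activation above the average of all compounds screened plus 3 SD, cutoff fixed separately per campaign, cut at about 7.5% in these data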;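 also: 0% = DMSO wells and 100% = 10 µM SAHA wells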
HSF1 activator: increases HSF-1 driven luciferase reporter signal; NIH3T3-HGL HSF-1 luciferase reporter, MG132, 8 h; 100% = twice DMSO control signal; AID 504408; activation, % at 9 µM; 1.7% of 300,000 active;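 active = mean replicate activation of at least 50% with a set share of replicates each reaching 50%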;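 also: 0% = median of the neutral control wells and 100% = twice that signal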
DAX1 inh: NR0B1 (DAX1) inhibition; P51843; HEK293 Gal4-DAX1 luciferase reporter, luminescence; inhibition, % at 6.75 µM; 0.99% of 340,000 active;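 active = inhibition above the mean over all tested compounds plus 3 SD, cut at about 4.2% in these data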;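 also: 0% = DAX1-transfected cells with DMSO and 100% = empty-vector control cells with DMSO; inhibition shows as a rise in luminescence from relieved DAX1 repression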
Target sequence (P51843 207-470 limits assumed): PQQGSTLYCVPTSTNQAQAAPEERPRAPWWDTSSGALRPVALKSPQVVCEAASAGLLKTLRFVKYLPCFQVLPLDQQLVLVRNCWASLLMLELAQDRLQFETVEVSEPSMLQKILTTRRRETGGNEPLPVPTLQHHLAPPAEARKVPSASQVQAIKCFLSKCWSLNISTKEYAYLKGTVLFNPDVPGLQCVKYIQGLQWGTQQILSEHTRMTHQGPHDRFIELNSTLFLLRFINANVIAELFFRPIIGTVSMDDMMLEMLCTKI
HSF1 inh: HSF1 inhibition; NIH3T3-HGL HSE-luciferase, MG132-induced, luminescence 8 h; hits give low values; activity change, negative = inhibition, % at 7.5 µM (by protocol); 0.77% of 300,000 active;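 active = more than half of replicate wells show activity change below -50%, luminescence cut by over half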;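 also: luciferase reports HSF-1 transcriptional activity via heat shock element; 0% = median of DMSO wells and -100% = zero luminescence signal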
GAA30 FXN cntr: GAA30 FXN promoter activation counter-screen. shares compounds with FXN GAA850 act. AID 588350. activation, % at 6 µM. 66% of 1,900 active. HEK293 lucGAA30 FXN promoter luciferase, 24 h; DMSO = 0%, 5 µM ipriflavone = 100%;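 active = mean activation above the mean of solvent-only control wells plus 3 SD, cut at about 22% in these data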;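 also: counterscreen of GAA850 promoter hits where activity marks nonselective or luminescence artifacts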
GAA850 confirm: GAA850 FXN promoter activation confirmation | HEK293 lucGAA850 FXN promoter luciferase reporter, 24 h; 100% = activation by SAHA | 86% of 1,900 active | activation, % at 6 µM | shares compounds with FXN GAA850 act;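 active = mean activation above a set limit taken from the primary screen, cut at about 8% in these data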;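 also: 0% = DMSO wells and 100% = 10 µM SAHA wells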
* = called active by the depositor. An excerpt weighted towards active compounds, which were near 5.4% of everything screened.

How did COc1ccc(O)c(-c2nc(N)nc(N)n2)c1 do in these assays?
AHR activator: 29; FXN GAA850 act: 4; DAX1 inh: 0

What do the screens show for `CCn1nc(NC(=O)c2ccncc2)c2cc3ccc(C)cc3nc21`?
AHR activator: 12; FXN GAA850 act: 0; HSF1 activator: -3; DAX1 inh: -1; HSF1 inh: -5

Results for FC(F)Oc1ccccc1/C=N/n1cnc2ccccc21 ?
AHR activator: 49*; FXN GAA850 act: 8.0*; HSF1 activator: 16; DAX1 inh: 0; HSF1 inh: 15; GAA30 FXN cntr: 95*; GAA850 confirm: 29*

What do the screens show for `O=C(CNC(=O)N1CC(=O)Nc2ccccc21)Nc1cccc(F)c1`?
AHR activator: 18; FXN GAA850 act: -2; HSF1 activator: -14; DAX1 inh: 0; HSF1 inh: -5

How did O=C(NCc1ccc2c(c1)OCO2)c1nc(S(=O)(=O)Cc2ccccc2F)ncc1Cl do in these assays?
AHR activator: 4; FXN GAA850 act: 21*; HSF1 activator: 84*; DAX1 inh: -3; HSF1 inh: 107; GAA30 FXN cntr: 41*; GAA850 confirm: 65*

What do the screens show for `CCOC(=O)NC(=O)CSc1nc(-c2ccc(C)c(C)c2)cn1-c1ccccc1`?
AHR activator: 18; FXN GAA850 act: 7.9*; HSF1 activator: -11; DAX1 inh: 1; HSF1 inh: -13; GAA30 FXN cntr: 62*; GAA850 confirm: 34*

How did CC1=C(C(=O)OCCOc2ccccc2)C(c2ccc(C)o2)C2=C(CC(C)(C)CC2=O)N1 (stereo unspecified) do in these assays?
AHR activator: 3; FXN GAA850 act: -1; HSF1 activator: 7; DAX1 inh: -2; HSF1 inh: 9

How did CCn1c2ccccc2c2nc3cc(C(=O)O)ccc3nc21 do in these assays?
FXN GAA850 act: 12*; DAX1 inh: 0; GAA30 FXN cntr: 101*; GAA850 confirm: 27*

How did CC(C)C[C@@]12C(=O)N(c3cccc(Cl)c3)C(=O)N1[C@H](c1ccc(F)cc1)[C@@H]1C(=O)N(C3CCCCC3)C(=O)[C@@H]12 do in these assays?
AHR activator: 0; FXN GAA850 act: 12*; HSF1 activator: -6; DAX1 inh: -1; HSF1 inh: 11; GAA30 FXN cntr: 21; GAA850 confirm: 20*

What do the screens show for `Cc1cn(CC(=O)N2CCN(c3ccccn3)CC2)c(=O)[nH]c1=O`?
FXN GAA850 act: 1; DAX1 inh: -1

How did Cc1ccccc1CSc1nnc(-c2ccncc2)o1 do in these assays?
AHR activator: 6; FXN GAA850 act: 0; HSF1 activator: 20; DAX1 inh: 0; HSF1 inh: 11

How did COCCn1c(C)cc(C(=O)COC(=O)c2ccc3ncsc3c2)c1C do in these assays?
AHR activator: -6; FXN GAA850 act: 7.8*; HSF1 activator: 31; DAX1 inh: 1; HSF1 inh: 24; GAA30 FXN cntr: 93*; GAA850 confirm: 32*

What do the screens show for `COc1cccc(C2CC(c3ccc(Br)cc3)=NN2C(=O)c2ccncc2)c1OC` (stereo unspecified)?
AHR activator: -3; FXN GAA850 act: -1; HSF1 activator: 11; DAX1 inh: -1; HSF1 inh: 2

Results for Cc1cnc(C(=O)OC(C)C(=O)NC2CCCc3ccccc32)cn1 (stereo unspecified) ?
AHR activator: 0; FXN GAA850 act: 2; HSF1 activator: -1; DAX1 inh: 0; HSF1 inh: 0

Results for Cc1snc2sc(C(=O)c3ccc(Br)cc3)c(N)c12 ?
AHR activator: -4; FXN GAA850 act: 2; HSF1 activator: 24; DAX1 inh: 1; HSF1 inh: 0

Results for Cc1ccc(-c2nn(-c3ccccc3)cc2/C=N/NS(=O)(=O)c2ccccc2)cc1 ?
AHR activator: 3; FXN GAA850 act: 8.4*; HSF1 activator: 43; DAX1 inh: 0; HSF1 inh: 15; GAA30 FXN cntr: 81*; GAA850 confirm: 23*

Results for O=c1sc(N2CCN(c3ccccc3F)CC2)nc2ccsc12 ?
AHR activator: -1; FXN GAA850 act: 7.9*; HSF1 activator: 21; DAX1 inh: 1; HSF1 inh: 28; GAA30 FXN cntr: 106*; GAA850 confirm: 40*

What do the screens show for `CCN1C(=O)[C@H]2[C@@H](c3ccc(C)cc3)N3C(=O)N(c4cccc(Br)c4)C(=O)[C@@]3(Cc3ccccc3)[C@H]2C1=O`?
AHR activator: 3; FXN GAA850 act: -5; HSF1 activator: 8; DAX1 inh: 0; HSF1 inh: 0

What do the screens show for `C[C@H](CO)N1C[C@H](C)[C@H](CN(C)C(=O)Nc2ccc(F)cc2)OCc2ccccc2-c2c(n(C)c3ccccc23)C1=O`?
FXN GAA850 act: 14*; DAX1 inh: 0; GAA30 FXN cntr: 20; GAA850 confirm: 9.4*

Results for O=C(O)c1cnn(-c2nc(-c3ccc(Cl)c(Cl)c3)cs2)c1C(F)(F)F ?
AHR activator: 3; FXN GAA850 act: 8.1*; HSF1 activator: 17; DAX1 inh: 1; HSF1 inh: 15; GAA30 FXN cntr: 60*; GAA850 confirm: 32*

Results for CCNc1nc2c(cnn2C)c(=O)[nH]1 ?
FXN GAA850 act: -1; DAX1 inh: -1

How did Cc1ccc2nc(SCC(=O)NCc3ccc(F)cc3)nc(=O)n2c1 do in these assays?
AHR activator: -2; FXN GAA850 act: 0; HSF1 activator: -8; DAX1 inh: 0; HSF1 inh: -1

Results for CCN(C[C@H]1N[C@@](CC)(C(=O)OC)[C@H]2C(=O)N(Cc3ccccc3)C(=O)[C@@H]12)C(=O)Nc1ccc(OC)cc1 ?
AHR activator: 0; FXN GAA850 act: 18*; DAX1 inh: 1; GAA30 FXN cntr: 47*; GAA850 confirm: 16*

Results for COc1cc2c(cc1OC)CN(C(=O)C1CCCN(C(=O)c3ccc(Cl)cc3)C1)CC2 (stereo unspecified) ?
AHR activator: 1; FXN GAA850 act: 0; DAX1 inh: 0

What do the screens show for `COc1ccc(-c2cnn3c4c(c(C)nc23)CCN4C(C)C)cc1OC`?
AHR activator: 20; FXN GAA850 act: 9.8*; HSF1 activator: 11; DAX1 inh: -1; HSF1 inh: 12; GAA30 FXN cntr: 80*; GAA850 confirm: 36*

What do the screens show for `COCC(C)NC(=O)NC1(C(F)(F)F)Oc2ccc(Cl)cc2O1` (stereo unspecified)?
AHR activator: 5; FXN GAA850 act: 10*; HSF1 activator: 19; DAX1 inh: 1; HSF1 inh: 29; GAA30 FXN cntr: 20; GAA850 confirm: 18*

What do the screens show for `O=S(=O)(NCCO)c1cccc2cccnc12`?
AHR activator: 4; FXN GAA850 act: 14*; HSF1 activator: -1; DAX1 inh: 3; HSF1 inh: -6; GAA30 FXN cntr: 20; GAA850 confirm: 5
